# CHX counter – affects cycloheximide protein synthesis inhibition readout, counter-screen | cell reporter, cycloheximide protein synthesis inhibition counterscreen | max response, % | hit rate 12% among 300,000 | AID 2314; in the data active = max response mostly above about 13%, no sharp cut-off; inactive = mostly below about 14%; note: read at 38.3 µM for the half of the compounds with a filed dose; 0% is about no effect
# SARS PLpro yeast – blocks SARS-CoV papain-like protease in a yeast assay | S. cerevisiae expressing SARS-CoV PLpro, growth rescue | Potency, µM (series often up to 32.9 µM), for inactives: at the highest dose activity, positive = growth rescue, actives largely listed as activators | hit rate 0.19% among 330,000; calls by dose curve; note: potency is the fitted concentration of half-maximal effect; 0% is about no effect; nearly all actives have a fitted effect of over 55% in size
# NS1 inh – inhibitors of influenza NS1 protein function; Potency, µM (titrated, usually from 46.1 µM), without a hit: top-dose activity, positive = more growth; hit rate 0.4% among 270,000; calls by dose curve; note: potency is the fitted concentration of half-maximal effect; actives are rising curves; nearly all actives have a fitted effect of over 50% in size
#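 A cell-based growth assay was used: compounds that relieve NS1-induced slow growth of budding yeast raise OD600. Assay medium was yeast nitrogen base with ammonium sulphate and -URA supplement, pH 6.0, with 2% galactose.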
# LmPK inh – LmPK (Leishmania mexicana) enzyme inhibition. purified LmPK, Kinase-Glo ATP luminescence, 1 h. hit rate 0.37% among 290,000. Potency, µM (highest dose often 57.5 µM), inactives show at the top dose activity change, negative = inhibition, actives largely listed as inhibitors. Q27686; note: potency is the fitted concentration of half-maximal effect; % is set by controls: 0 for no effect and ±100 for the full control effect
# Target sequence (Q27686 whole entry, looked up): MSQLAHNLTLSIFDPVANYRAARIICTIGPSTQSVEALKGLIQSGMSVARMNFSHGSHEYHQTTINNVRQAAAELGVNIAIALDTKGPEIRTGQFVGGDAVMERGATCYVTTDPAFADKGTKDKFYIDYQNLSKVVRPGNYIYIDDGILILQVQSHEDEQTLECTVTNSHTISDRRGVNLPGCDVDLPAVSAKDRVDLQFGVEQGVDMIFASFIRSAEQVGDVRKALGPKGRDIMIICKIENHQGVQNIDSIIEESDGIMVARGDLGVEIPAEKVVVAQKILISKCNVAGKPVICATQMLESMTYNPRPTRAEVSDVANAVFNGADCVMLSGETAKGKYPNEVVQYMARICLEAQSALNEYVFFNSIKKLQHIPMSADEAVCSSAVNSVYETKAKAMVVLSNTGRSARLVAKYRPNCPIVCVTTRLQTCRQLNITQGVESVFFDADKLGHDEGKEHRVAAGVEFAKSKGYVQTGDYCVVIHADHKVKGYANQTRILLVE
#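 Purified LmPK (0.1 nM) with 0.5 mM PEP and 0.1 mM ADP in imidazole buffer pH 7.2 with MgCl2/KCl, 1 h at room temperature. ATP formed was read by luciferase luminescence and normalized to no-enzyme and uninhibited controls.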
# Tb PYK inh – blocks Trypanosoma brucei pyruvate kinase | Q57TT1 | Potency, µM (titrated, usually from 76.8 µM), inactives show top-dose activity, negative = inhibition, most hits filed as inhibitors | AID 624173 | TbPYK enzyme, Kinase-Glo Plus ATP luminescence, 45 min | hit rate 0.12% among 410,000; note: potency is the fitted concentration of half-maximal effect; % is set by controls: 0 for no effect and ±100 for the full control effect; nearly all actives have a fitted effect of over 50% in size
#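 TbPYK + substrate in 50 mM TEA pH 7.2, 100 mM KCl, 10 mM MgCl2, 0.05% BSA, 0.01% Tween-20; cpd pinned; ADP 130 uM final; 45 min RT; Kinase-Glo Plus 10 min; luminescence endpoint.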
# Shiga inhibitor – blocks Shiga toxin action in Vero cells | Vero cells, Shiga toxin protein synthesis inhibition reporter | inhibition, % at 38.7 µM | hit rate 9.2% among 290,000; in the data active = inhibition mostly above about 28%, no sharp cut-off; inactive = mostly below about 43%; note: 0% is about no effect
# Active calls of the source: *; u = inconclusive; x = no result shown. This excerpt belongs to a sample that is enriched for hits. Unless noted, calls come from the whole dose curve; as a rule, active = well fitted curve in the direction sought with a large enough effect; inconclusive = small, poorly fitted or top-dose-only effect, or another doubt; inactive = no such curve, though single readings can be large; an effect the other way counts as inactive or inconclusive.
SMILES,CHX counter,SARS PLpro yeast,NS1 inh,LmPK inh,Tb PYK inh,Shiga inhibitor
COc1ccccc1OCC(=O)Nc1nnc(C2CCCC2)s1,15*,1%,-20%,3%,4%,15
COc1c(C)cccc1C(=O)Nc1ccc(CN2CCCCC2)cc1,37*,-7%,-2%,-2%,x,56
CC(=O)c1ccc(OCc2cc(C(=O)N(C)Cc3nc4c(C)cccc4[nH]3)no2)cc1,7,-3%,-18%,0%,-1%,18
O=c1oc2ccccc2nc1/C=C(\O)c1ccccc1,63*,-7%,-99%,9%,2%,104*
O=C(Nc1cccc(F)c1)C1CCN(c2nc3ccccc3nc2C(F)(F)F)CC1,x,x,x,x,0%,x
CCNC(=O)c1ccc(CSc2nc3cccnc3n2Cc2ccc(OC)cc2)cc1,x,x,x,x,0%,x
Cc1ccccc1NCc1ccc([N+](=O)[O-])s1,14*,-7%,-15%,-11%,-3%,-1
CCNC(=S)N/N=C/c1sccc1C,6,1%,x,0%,x,34*
CCc1c(C)c2ccc(OCC(N)=O)cc2oc1=O,20*,-2%,-3%,-7%,-4%,45
COc1ccc(NC(=O)/C=C/c2ccco2)cn1,36*,3%,11%,-2%,-1%,90*
CNc1ncnc2c1cnn2C1CCCCO1 (configuration not stated),x,x,x,x,2%,x
Cc1ccc(-n2c(-c3ccccc3)n[nH]c2=S)c(C)c1,-2,5%,24%,-1%,11µM*,-2
CC(=O)c1ccc(S(=O)(=O)Nc2ccc(C(=O)N3CCC3)cc2)cc1,x,1%,x,x,-5%,x
Cc1nnc(SCC(=O)c2cc(C)n(C3CC3)c2C)s1,81*,-3%,-64%,-3%,-4%,69*
Cc1ccc(NC(=O)c2cc(S(=O)(=O)N3CCCC3)cn2C)cc1C,-1,2%,2%,1%,-10%,-2
COc1ccc(NC(=O)CNS(=O)(=O)c2ccc(Cl)cc2)cc1,16*,-18%,-2%,1%,-4%,23
O=C(c1ccco1)N1CCN(c2ccc([N+](=O)[O-])cc2F)CC1,13*,-3%,-6%,-2%,3%,40*
Cc1ccc(CNC(=S)N2CCOCC2)cc1,-6,-1%,x,1%,-2%,2
COc1ccc(NC(=O)Nc2cc(C)ccc2F)cc1,26*,2%,-55%,u,-13%,34
CCOc1ccc(NC(=O)CN2C(=O)C3CC=CCC3C2=O)cc1 (configuration not stated),27*,-2%,4%,-1%,7%,62
O=C(Nc1ccc(Br)cc1)N1CCCCCC1,55*,u,17%,-3%,8%,98*
c1ccc(OCCCCn2cnc3ccccc32)cc1,6,-1%,-21%,0%,-1%,14
CC(C)c1cc(C(C)C)c(S(=O)(=O)N2CCNCC2)c(C(C)C)c1,x,x,x,x,-14%,x
COc1ccc(NC(=O)CSc2nnnn2C2CC3C=CC2C3)cc1 (configuration not stated),20*,-2%,-2%,3%,5%,31
Cc1cc2ncc(-c3ccc(Cl)cc3)c(N)n2n1,43*,-18%,-32%,2%,7%,64*
Cn1cccc1C(=O)C(=O)Nc1ccc(Cl)cc1,52*,-4%,-24%,u,-12%,81*
O=c1c2sccc2nc(SCc2cc(=O)n3ccccc3n2)n1Cc1ccccn1,12,3%,3%,-5%,x,37
O=C(c1cc2cc(Br)ccc2[nH]1)N1CCC2(CC1)OCCO2,28*,-3%,-11%,7%,-9%,46
Cc1c(C(=O)Cc2ccccc2)n(C)c2ccccc12,25*,-6%,x,-2%,-4%,27
Cc1ccc(N2CN(Cc3cccnc3)CNC2=S)c(C)c1,-2,-14%,6%,2%,4%,-5
